# Assay outcomes as filed in PubChem BioAssay.
# This is a sample that favours compounds with a hit; in the whole collection about 4.5% have one here.
# tim23-1 inh = growth inhibitors of tim23-1 mutant yeast | S. cerevisiae tim23-1 growth, BacTiter-Glo luminescence, 24 h | inhibition, % at 20 µM | 330,000 compounds, 1.3% hits;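 active = growth inhibition of the mutant yeast at or above 50%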;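 also: temperature-sensitive mutant grown at 25 °C; plate controls were DMSO-treated mutant yeast for no effect and medium wells lacking yeast for full effect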
# TIM10 inh = TIM10 yeast growth inhibition; S. cerevisiae TIM10 strain growth, BacTiter-Glo luminescence, 24 h; inhibition, % at 10 µM; 330,000 compounds, 1.4% hits;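 active = inhibition of 40% or more at the single tested concentration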;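 also: wild-type TIM10 isogenic control strain grown at permissive 25 °C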
# PfHsp90 yeast 2 = reduces growth (ATP signal) of yeast expressing P. falciparum Hsp90. S. cerevisiae expressing PfHsp90, BacTiter-Glo ATP, 48 h; yeast lacking PDR1 and PDR3 efflux regulators. inhibition, % at 9.4 µM. 310,000 compounds, 0.32% hits. AID 504621;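 active = every replicate shows inhibition above about 80%, whatever the replicate mean, limit read from the data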;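 also: 0% = DMSO neutral controls and 100% = 20 µM radicicol positive controls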
# NALP3 yeast inh = inhibitors of NALP3 inflammasome in yeast; Yeast reconstituted NLRP3/ASC/caspase-1, beta-gal luminescence, 24 h; inhibition, % at 10 µM; 330,000 compounds, 0.39% hits; AID 2825;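 active = inhibition of 50% or more; inactive = inhibition below 50%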;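 also: plate controls were induced DMSO wells for no effect and uninduced yeast grown without galactose for full effect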
# SKKanGAS inh = SKKanGAS growth inhibition; S. pyogenes SKKanGAS, kanamycin growth, BacTiter-Glo, 6 h; inhibition, % at 7.5 µM; 300,000 compounds, 1.3% hits; AID 1662;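 active = mean replicate score, as percent of positive control median, at least 50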;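 also: strain carries kanamycin resistance gene driven by streptokinase promoter and grows in 40 µg/ml kanamycin; loss of luminescence reflects streptokinase promoter inhibition or plain growth inhibition; 0% = median of DMSO wells and 100% = positive control at its reference dose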
# tim10-1 inh = tim10-1 yeast growth inhibition. inhibition, % at 20 µM. 330,000 compounds, 2.2% hits. S. cerevisiae tim10-1 ts strain growth, BacTiter-Glo, 24 h. AID 463190;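 active = inhibition of at least 40%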;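 also: mutant grown at 25 °C; 0% = DMSO wells with yeast and 100% = wells holding no yeast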
# tim10-1 conf = confirmation of tim10-1 mutant yeast growth inhibitors. shares compounds with tim10-1 inh. S. cerevisiae tim10-1 ts strain growth, BacTiter-Glo, 24 h. inhibition, % at 20 µM. 7,400 compounds, 56% hits;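 active = inhibition of yeast growth at or above a set limit in either of two repeat tests at 20 µM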;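 also: tim10-1 mutant grown at permissive 25 °C to find synthetic lethal compounds; 0% = DMSO yeast wells and 100% = medium wells without yeast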
# * hit, by the source's call; . = no result given; ! = repeats disagree.
SMILES,tim23-1 inh,TIM10 inh,PfHsp90 yeast 2,NALP3 yeast inh,SKKanGAS inh,tim10-1 inh,tim10-1 conf
CCC(C)c1ccccc1NC(=O)CN(CC)CC(=O)Nc1ccc2c(c1)OCCO2 (centres undefined),26,21,-3,8,.,9,.
c1ccc(CNc2ncnc3sc4c(c23)CCCC4)nc1,42,-7,13,-23,3,45*,36*
COc1cc(/C=N/O)cc(Br)c1OCc1ccc(Cl)cc1,-5,20,6,16,4,44*,28
CO/N=C/CC(=O)c1ccc(-c2ccccc2)cc1,39,24,-18,48,-1,25,.
Cc1nn(-c2ccccc2)c(N)c1-c1ccccc1,23,-15,.,17,1,17,.
CSc1ccccc1NC(=O)C1CC(c2c(F)cccc2Cl)=NO1 (centres undefined),47,33,22,33,8,46*,56*
CN1C[C@@H]2C(c3ccccc3)C3(c4ccccc4)CC2(C3)[C@H]1c1ccccc1 (some centres undefined),23,34,0,27,0,52*,32*
CCCC[C@@H]1CNC(=S)N1CCC12CC3CC(CC(C3)C1)C2,36,10,0,21,45,42*,16
CC(=O)c1cccc(NC(=O)c2cc(=O)[nH]c3ccc(S(=O)(=O)N4CCOCC4)cc23)c1,6,1,8,9,.,10,.
CC/C(=N\NC(C)=O)c1ccc(OC(F)F)cc1,9,-12,.,14,-4,4,.
Nc1c(C(=O)NC2CCCC2)sc2nc(-c3cccs3)ccc12,22,30,-3,10,1,40*,32*
CN(Cc1ccccc1)C(=O)c1ccc(NC(=O)Cc2ccc(NC(=O)C3CCCN(C(=O)CCc4ccccc4)C3)cc2)cc1 (centres undefined),.,.,-22,.,.,.,.
Cc1cccc2c(C(=O)O)c3cccc(C)c3nc12,8,13,14,8,-4,2,.
CC(C)(C)Nc1nc(Cl)nc(Nc2ccccc2)n1,48,1,-36,-12,12,-5,.
Cc1cc(O)c(C(=O)/C=C/c2cccc([N+](=O)[O-])c2)c(=O)o1,9,15,-6,20,8,12,.
COc1ccc(CCNC(=O)CSc2ccc3nnc(CCNC(=O)c4ccc(C)cc4)n3n2)cc1OC,0,-3,8,12,1,-12,.
O=C(CCc1nnc2n(Cc3ccc(Cl)cc3)c(=O)c3ccccc3n12)N1CCN(c2ccccn2)CC1,31,15,-37,23,22,44*,19
COc1ccc(-c2csc(NC3OC(=O)c4c3ccc(OC)c4OC)n2)cc1OC (centres undefined),0,-4,8,26,0,-8,.
O=C(c1ccc(Cn2cc(Br)cn2)cc1)N1CCN(c2ccccc2)CC1,44,32,.,33,7,52*,44*
COc1ccc(C(=O)O/N=C(\N)c2ccccc2)cc1OC,23,19,-7,24,-4,51*,53*
O=C(CSc1nc2ccccc2c(=O)n1-c1ccc(F)cc1)Nc1ccc2c(c1)CCC2,19,21,-4,5,-1,41*,18
N#C/C(=C\c1ccc(-c2nc3ccccc3s2)o1)C(N)=O,28,17,-12,1,0,40*,29
CC(=O)NC(=S)Nc1ccccc1N1CCCCC1,25,26,-22,-43,-4,43*,18
Cc1nn2c(CN(C(=O)COc3ccccc3)c3ccccc3)nnc2c2ccccc12,20,19,-2,19,4,2,.
O=C1c2ccccc2NC(c2c(Cl)cccc2Cl)N1Cc1ccccc1 (centres undefined),43,27,-20,-25,-1,40*,26
SMILES,tim23-1 inh,TIM10 inh,PfHsp90 yeast 2,NALP3 yeast inh,SKKanGAS inh,tim10-1 inh,tim10-1 conf
Cc1ccc(S(=O)(=O)N2CCC3(CC2)OCCN3S(=O)(=O)c2cccs2)cc1,38,5,-16,12,-6,35,.
O=C(COn1nnc2ccc(Cl)cc21)NC12CC3CC(CC(C3)C1)C2,48,37,12,-10,3,40*,32*
C=CCn1c(COc2ccccc2)nnc1SCC(=O)N/N=C/c1ccc(C)cc1,11,22,-23,9,0,29,.
COc1ccc(S(=O)(=O)N2CCOC23CCN(S(=O)(=O)c2ccc(C)cc2)CC3)cc1,47,19,4,23,-3,46*,28
Oc1ccc(/C=N/Nc2nccnc2Cl)cc1,35,30,-3,4,21,47*,40*
O=C1C(=O)N(CCCN2CCOCC2)C(c2ccc(F)cc2)/C1=C(\O)c1ccc2c(c1)OCCO2 (centres undefined),7,-5,-4,-5,7,20,.
Cc1cccc(NC(=O)/C(C#N)=C/c2ccc(F)cc2)n1,47,26,12,13,2,32,.
NC(=O)c1oc2ccccc2c1NC(=O)c1nc2ccccc2s1,11,16,-8,15,-6,25,.
Cc1cccc2cc3c(N)c(C(=O)N4CCOCC4)sc3nc12,36,16,68,12,-7,42*,34*
CN1CC(c2ccc(C#N)cc2)C2(COc3ccccc3C2=O)C12C(=O)Nc1ccccc12 (centres undefined),48,38,2,0,-9,40*,40*
O=C(c1cccs1)c1c[nH]cc1-c1ccccc1,29,28,.,22,-6,52*,38*
COc1ccc(C)cc1N(C(=O)c1ccc(C#N)cc1)C1=NC(C)(C)CS1,11,5,34,7,7,40,-3
c1cncc(-c2nc(N3CCCCCC3)c3ccccc3n2)c1,44,26,14,2,3,50*,32*
CC(NS(=O)(=O)c1ccc(Cl)cc1)C(=O)OCC(=O)c1ccc[nH]1 (centres undefined),11,7,15,8,.,18,.
CNc1sc(C(=O)c2ccc(F)cc2)c(N)c1-c1nc2ccccc2s1,42,35,-10,38,-9,41*,23
Cc1ccc(Cl)cc1NC(=O)COC(=O)C12CC3CC(CC(C3)C1)C2,23,40,-11,9,28,47*!,33*
Cc1ccc(S(=O)(=O)N(C)C)cc1NC(=S)N1CCN(Cc2ccc3c(c2)OCO3)CC1,19,8,3,14,14,0,.
COC(=O)c1ccc2[nH]c3c(c2c1)CC(C)CC3 (centres undefined),40,19,-53,-6,7,24,.
COc1ccccc1-c1cn(C(C)(C)C)nc1C,19,16,-4,14,25,27,.
O=C(/C=C\c1ccc(-c2ccccc2)o1)c1ccccc1,45,31,6,13,-23,48*,48*
COc1ccc(OC)c(S(=O)(=O)NCC(c2ccco2)S(=O)(=O)c2ccccc2)c1 (centres undefined),11,3,.,-12,-6,43*,38*
